# Measured values taken from PubChem BioAssay (NCATS).
# Where “and” joins values, the source holds several entries; their conditions need not be identical. Equal entries are not always repeated. Records with an inconclusive call do not appear. Unmarked numbers belong to inactive results. Calls of active or inactive are those of the source. Calls come from the whole dose curve; as a rule, active = well fitted curve in the direction sought with a large enough effect; inconclusive = small, poorly fitted or top-dose-only effect, or another doubt; inactive = no such curve, though single readings can be large; an effect the other way counts as inactive or inconclusive.
# Assay: qHTS of pediatric cancer cell lines to identify multiple opportunities for drug repurposing: Confirmatory screen for LAN-5 cells (AID 1347113); note: nearly all actives have a fitted effect of over 65% in size; for activity change, negative = cytotoxicity: % is set by controls: 0 for no effect and ±100 for the full control effect
# Conditions: LAN-5 neuroblastoma cell viability; series mostly up to 45.9 µM; activity change, negative = cytotoxicity: at the top concentration
# How it was run: (§1)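 Viability after 48 h compound treatment at 37C, 500-1,000 cells/well, read as ATP luminescence with CellTiter-Glo. Primary screens used 11-point (MIPE, 0.78 nM-46 µM) or 8-point (NPC, 0.59 nM-46 µM) final concentrations; follow-up screens used 11-point dilutions.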
# Potency is the fitted concentration of half-maximal effect.
Structure (SMILES),"activity change, negative = cytotoxicity",Potency,outcome
CC(C)NCC(O)c1ccc(NS(C)(=O)=O)cc1 (stereo not given),10%,–,–
COc1cc2c(Nc3ccc(Br)cc3F)ncnc2cc1OCC1CCN(C)CC1,5.31%,–,–
CCCCOc1ccc(CC(=O)NO)cc1,-18.7%,–,–
CC(C)(C)C(=O)OCOP(=O)(COCCn1cnc2c(N)ncnc21)OCOC(=O)C(C)(C)C,–,9.27 µM (active),–
CC(C)(C#N)c1cc(Cn2cncn2)cc(C(C)(C)C#N)c1,16.4%,–,–
COc1cc([C@@H]2c3cc4c(cc3[C@H](O)[C@H]3COC(=O)[C@H]23)OCO4)cc(OC)c1OC,–,0.0827 µM (active),–
CCOC(=O)c1ccc(C#Cc2ccc3c(c2)C(C)(C)CCS3)nc1,1.33%,–,–
NC(=O)c1cccnc1,-16.2%,–,–
CCOC(=O)[C@H](CCc1ccccc1)N[C@H]1CS[C@H](c2cccs2)CN(CC(=O)O)C1=O,11.5%,–,–
CC(C)C[C@H](NC(=O)[C@H](CCc1ccccc1)NC(=O)CN1CCOCC1)C(=O)N[C@@H](Cc1ccccc1)C(=O)N[C@@H](CC(C)C)C(=O)[C@@]1(C)CO1,–,0.0329 µM (active),–
COc1nc(N)nc2c1ncn2[C@@H]1O[C@H](CO)[C@@H](O)[C@@H]1O,–,–,inactive
C[C@@H]1C[C@H]2[C@@H]3CCC4=CC(=O)C=C[C@]4(C)[C@@]3(Cl)[C@@H](O)C[C@]2(C)[C@@]1(OC(=O)c1ccco1)C(=O)CCl,–,0.233 µM (active),–
COc1ccc(C(=O)CC(=O)c2ccc(C(C)(C)C)cc2)cc1,22.4%,–,–
Cc1cccc(N(C)C(=S)Oc2ccc3ccccc3c2)c1,10.4%,–,–

# Assay: qHTS of pediatric cancer cell lines to identify multiple opportunities for drug repurposing: Confirmatory screen for SJ-GBM2 cells (AID 1347116); note: nearly all actives have a fitted effect of over 60% in size;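 for activity change, negative = cytotoxic: plate controls were DMSO for no effect and bortezomib for full effect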
# Conditions: SJ-GBM2 glioblastoma cells, viability; series mostly up to 45.9 µM; activity change, negative = cytotoxic: at the top concentration
# How it was run: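 Viability measured as metabolically active cells via CellTiter-Glo luminescence following 48 hours of compound exposure, 11-point dilutions in confirmatory testing. 500-1,000 cells/well plated 5 hours before dosing; controls were DMSO and 2.3 µM bortezomib.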
Structure (SMILES),"activity change, negative = cytotoxic",Potency,outcome
CC(C)NCC(O)c1ccc(NS(C)(=O)=O)cc1 (stereo not given),12.9%,–,–
COc1cc2c(Nc3ccc(Br)cc3F)ncnc2cc1OCC1CCN(C)CC1,6.63%,–,–
CCCCOc1ccc(CC(=O)NO)cc1,9.74%,–,–
CC(C)(C)C(=O)OCOP(=O)(COCCn1cnc2c(N)ncnc21)OCOC(=O)C(C)(C)C,-7.89%,–,–
Nc1nc(F)nc2c1ncn2[C@@H]1O[C@H](CO)[C@@H](O)[C@@H]1O,–,1.65 µM (active),–
CCOC(=O)[C@H](CCc1ccccc1)N[C@H]1CS[C@H](c2cccs2)CN(CC(=O)O)C1=O,–,–,inactive
CC(C)C[C@H](NC(=O)[C@H](CCc1ccccc1)NC(=O)CN1CCOCC1)C(=O)N[C@@H](Cc1ccccc1)C(=O)N[C@@H](CC(C)C)C(=O)[C@@]1(C)CO1,–,0.0737 µM (active),–
COc1nc(N)nc2c1ncn2[C@@H]1O[C@H](CO)[C@@H](O)[C@@H]1O,9.65%,–,–
CC(C(=O)O)c1ccc2c(c1)CC(=O)c1ccccc1S2 (stereo not given),9.21%,–,–
COc1ccc(C(=O)CC(=O)c2ccc(C(C)(C)C)cc2)cc1,–,–,inactive
Cc1cccc(N(C)C(=S)Oc2ccc3ccccc3c2)c1,–,–,inactive

# Assay: qHTS of pediatric cancer cell lines to identify multiple opportunities for drug repurposing: Confirmatory screen for BT-37 cells (AID 1347117); note: nearly all actives have a fitted effect of over 55% in size;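 for activity change, negative = cytotoxic: plate controls were DMSO for no effect and bortezomib for full effect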
# Conditions: BT-37 pediatric cancer cells, viability; series mostly up to 45.9 µM; activity change, negative = cytotoxic: at the top concentration
# How it was run: as §1
Structure (SMILES),Potency,"activity change, negative = cytotoxic"
COc1ccc(-c2ccc3cc(C(=O)O)ccc3c2)cc1C12CC3CC(CC(C3)C1)C2,7.37 µM (active),–
CC(C)NCC(O)c1ccc(NS(C)(=O)=O)cc1 (stereo not given),–,2.31%
COC(=O)Nc1nc2ccc(Sc3ccccc3)cc2[nH]1,1.85 µM (active),–
COc1cc2c(Nc3ccc(Br)cc3F)ncnc2cc1OCC1CCN(C)CC1,–,1.58%
CC(C)(C)C(=O)OCOP(=O)(COCCn1cnc2c(N)ncnc21)OCOC(=O)C(C)(C)C,3.69 µM (active),–
CC(C)(C#N)c1cc(Cn2cncn2)cc(C(C)(C)C#N)c1,–,0.309%
COc1cc([C@@H]2c3cc4c(cc3[C@H](O)[C@H]3COC(=O)[C@H]23)OCO4)cc(OC)c1OC,0.0522 µM (active),–
CCOC(=O)c1ccc(C#Cc2ccc3c(c2)C(C)(C)CCS3)nc1,–,-9.25%
Nc1nc(F)nc2c1ncn2[C@@H]1O[C@H](CO)[C@@H](O)[C@@H]1O,14.7 µM (active) and 414 nM (active),–
Nc1nc(N)nc(-c2cc(Cl)ccc2Cl)n1,–,-2.43%
COC(=O)Nc1nc2ccc(S(=O)c3ccccc3)cc2[nH]1 (stereo not given),2.08 µM (active),–
CCOC(=O)[C@H](CCc1ccccc1)N[C@H]1CS[C@H](c2cccs2)CN(CC(=O)O)C1=O,–,-8.3%
CC(C)C[C@H](NC(=O)[C@H](CCc1ccccc1)NC(=O)CN1CCOCC1)C(=O)N[C@@H](Cc1ccccc1)C(=O)N[C@@H](CC(C)C)C(=O)[C@@]1(C)CO1,0.0928 µM (active),–
COc1nc(N)nc2c1ncn2[C@@H]1O[C@H](CO)[C@@H](O)[C@@H]1O,18.5 µM (active),–
C[C@@H]1C[C@H]2[C@@H]3CCC4=CC(=O)C=C[C@]4(C)[C@@]3(Cl)[C@@H](O)C[C@]2(C)[C@@]1(OC(=O)c1ccco1)C(=O)CCl,0.369 µM (active),–
O=NN(CCCl)C(=O)NC1CCCCC1,–,2.26%
Nc1[nH]c(=O)ncc1F,–,-3.23%
Cc1cccc(N(C)C(=S)Oc2ccc3ccccc3c2)c1,–,-15.7%

# Assay: qHTS of pediatric cancer cell lines to identify multiple opportunities for drug repurposing: Confirmatory screen for TC32 cells (AID 1347118);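 note: cells exposed to compound for 48 h before the read; nearly all actives have a fitted effect of over 65% in size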; for activity change, negative = cytotoxicity: % is set by controls: 0 for no effect and ±100 for the full control effect
# Conditions: TC32 Ewing sarcoma cells viability qHTS; series mostly up to 45.9 µM; activity change, negative = cytotoxicity: at the top concentration
# How it was run: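 Luminescent CellTiter-Glo read-out of metabolically active TC32 cells after 48 h compound exposure. Primary: MIPE 11-point, 0.78 nM–46 µM; NPC 8-point, 0.59 nM–46 µM. Confirmatory: 11-point dilutions.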
Structure (SMILES),Potency,"activity change, negative = cytotoxicity"
COc1ccc(-c2ccc3cc(C(=O)O)ccc3c2)cc1C12CC3CC(CC(C3)C1)C2,2.08 µM (active),–
CC(C)NCC(O)c1ccc(NS(C)(=O)=O)cc1 (stereo not given),–,17.3%
COC(=O)Nc1nc2ccc(Sc3ccccc3)cc2[nH]1,0.827 µM (active),–
COc1cc2c(Nc3ccc(Br)cc3F)ncnc2cc1OCC1CCN(C)CC1,–,21.1%
CC(C)(C)C(=O)OCOP(=O)(COCCn1cnc2c(N)ncnc21)OCOC(=O)C(C)(C)C,1.17 µM (active),–
O=S(=O)(O)CCS,–,-16.9%
CC(C)(C#N)c1cc(Cn2cncn2)cc(C(C)(C)C#N)c1,–,3.43%
COc1cc([C@@H]2c3cc4c(cc3[C@H](O)[C@H]3COC(=O)[C@H]23)OCO4)cc(OC)c1OC,0.0737 µM (active),–
Nc1nc(F)nc2c1ncn2[C@@H]1O[C@H](CO)[C@@H](O)[C@@H]1O,18.5 µM (active) and 737 nM (active),–
NC(=O)c1cccnc1,16.5 µM (active),–
COC(=O)Nc1nc2ccc(S(=O)c3ccccc3)cc2[nH]1 (stereo not given),1.04 µM (active),–
CCOC(=O)[C@H](CCc1ccccc1)N[C@H]1CS[C@H](c2cccs2)CN(CC(=O)O)C1=O,8.27 µM (active),–
CC(C)C[C@H](NC(=O)[C@H](CCc1ccccc1)NC(=O)CN1CCOCC1)C(=O)N[C@@H](Cc1ccccc1)C(=O)N[C@@H](CC(C)C)C(=O)[C@@]1(C)CO1,0.0233 µM (active),–
COc1nc(N)nc2c1ncn2[C@@H]1O[C@H](CO)[C@@H](O)[C@@H]1O,3.69 µM (active),–
C[C@@H]1C[C@H]2[C@@H]3CCC4=CC(=O)C=C[C@]4(C)[C@@]3(Cl)[C@@H](O)C[C@]2(C)[C@@]1(OC(=O)c1ccco1)C(=O)CCl,0.928 µM (active),–
O=NN(CCCl)C(=O)NC1CCCCC1,–,-15.4%
Nc1[nH]c(=O)ncc1F,–,-6.96%
